Among the data in PubChem BioAssay (Tox21) are Potency, max activation and outcome values, retold here.

Experiment [1] in a line: Human pregnane X receptor (PXR) small molecule agonists, qHTS cell viability counter screen (AID 1346977). Further: nearly all actives have a fitted effect of over 50% in size. Further: potency means the concentration at half of the fitted maximal effect. In outline:
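Same-well viability read: CellTiter-Fluor added after 23 hr compound exposure, fluorescence measured 1 hr later. Cells were PXR-Luc HepG2 seeded at 2,000/well in 5% charcoal-stripped FBS medium, rested 5 hr before dosing at 37 C.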
For orientation: In qHTS, concentration-response curves come from the screen itself.

A short description of experiment [2]: Caspase-3/7 induction in HepG2 cells by small molecules, qHTS assay (AID 1346978). Further: nearly all actives have a fitted effect of over 15% in size. Further: potency means the concentration at half of the fitted maximal effect. In outline:
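Wild-type HepG2 cells (2,000/well) were settled 5 h at 37 C, 5% CO2, then exposed to compounds in DMSO for 17 h. Caspase-3/7 activity was read by luminescence 30 min after adding Caspase-Glo 3/7 reagent at room temperature.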

The nature of experiment [3]: Caspase-3/7 induction in CHO-K1 cells by small molecules, qHTS cell viability counter screen (AID 1346979). Further: nearly all actives have a fitted effect of over 35% in size. Further: potency means the concentration at half of the fitted maximal effect. In outline: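 Cytotoxicity counter screen: CellTiter-Fluor added to compound-treated wild-type CHO-K1 cells at 16 h (37C, 5% CO2), fluorescence measured 1 h later; same wells as caspase-3/7 measurement.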
Experiment [4] in a line: Caspase-3/7 induction in CHO-K1 cells by small molecules, qHTS assay (AID 1346980). Further: nearly all actives have a fitted effect of over 15% in size. Further: potency means the concentration at half of the fitted maximal effect. In outline: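 Wild-type cells were seeded at 1,500 per well and settled 5 hr at 37 C, 5% CO2, then exposed to DMSO-dissolved compounds for 17 hr. Caspase-Glo 3/7 reagent was added, and luminescence was read after 30min at room temperature.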
Experiment [5] in a line: Caspase-3/7 induction in HepG2 cells by small molecules, qHTS cell viability counter screen (AID 1346981). Further: nearly all actives have a fitted effect of over 30% in size. Further: potency means the concentration at half of the fitted maximal effect. In outline:
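Wild-type HepG2 cells, 2,000/well, settled 5 hr at 37 C, 5% CO2 before compound addition. Viability read by CellTiter-Fluor fluorescence, reagent added after 16 hr compound exposure, then 1 hr at 37C, in the same wells as the caspase read.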

The target of experiment [6] is Nuclear receptor subfamily 1 group I member 2 (Homo sapiens) (UniProt O75469). In words: Human pregnane X receptor (PXR) small molecule agonists, qHTS assay (AID 1346982). Further: nearly all actives have a fitted effect of over 35% in size. Further: potency means the concentration at half of the fitted maximal effect. In outline:
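PXR-Luc HepG2 reporter cells (CYP3A4-driven luciferase) in 5% charcoal-stripped FBS medium, plated 5 h before compound addition, then treated 24 h at 37C. Luciferase read by ONE-Glo luminescence after 30 min at room temperature.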

The target of experiment [7] is Acetylcholinesterase (Homo sapiens) (UniProt P22303). Description: Acetylcholinesterase (AChE) small molecule antagonists: colormetric cell-based qHTS assay (AID 1347395; calls by dose curve; further: nearly all actives have a fitted effect of over 30% in size). The method, boiled down: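 Colorimetric readout: DTNB quantifies thiocholine from acetylthiocholine hydrolysed by endogenous AChE of SH-SY5Y cells (2,000/well, plated overnight). Compound pretreatment 30 min, substrate incubation 90 min, both 37 C.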
Acetylcholinesterase (Homo sapiens), sequence (P22303 whole entry, looked up): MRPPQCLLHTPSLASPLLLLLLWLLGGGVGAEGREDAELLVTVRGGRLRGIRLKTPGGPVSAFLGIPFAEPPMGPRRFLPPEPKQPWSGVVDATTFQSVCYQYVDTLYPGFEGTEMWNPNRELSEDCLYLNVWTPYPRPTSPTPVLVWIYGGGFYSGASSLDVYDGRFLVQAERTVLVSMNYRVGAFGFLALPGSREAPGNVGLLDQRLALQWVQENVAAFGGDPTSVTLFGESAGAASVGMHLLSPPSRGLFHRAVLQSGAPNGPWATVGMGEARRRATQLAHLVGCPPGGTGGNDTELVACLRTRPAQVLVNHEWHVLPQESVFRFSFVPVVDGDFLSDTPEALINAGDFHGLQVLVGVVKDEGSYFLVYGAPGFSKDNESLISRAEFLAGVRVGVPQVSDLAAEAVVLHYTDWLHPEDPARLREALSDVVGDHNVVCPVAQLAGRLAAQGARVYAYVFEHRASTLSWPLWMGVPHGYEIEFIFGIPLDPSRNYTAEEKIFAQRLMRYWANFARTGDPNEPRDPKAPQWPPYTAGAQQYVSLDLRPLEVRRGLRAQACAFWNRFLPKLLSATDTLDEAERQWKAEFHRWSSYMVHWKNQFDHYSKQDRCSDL

Experiment [8] shares this target. In words: Acetylcholinesterase (AChE) small molecule antagonists: enzyme-based qHTS assay (AID 1347397; calls by dose curve; further: nearly all actives have a fitted effect of over 55% in size; further: potency means the concentration at half of the fitted maximal effect). The following applies: Potency: AChE enzyme activity inhibition. In outline: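 Human recombinant acetylcholinesterase; substrate acetylthiocholine; thiocholine quantified with DTNB (colorimetric). Compound preincubation 30 min RT; reaction 10 min RT.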
The target is the same in experiment [9]. Description: Acetylcholinesterase (AChE) small molecule antagonists: fluorescence cell-based qHTS assay (AID 1347398; calls by dose curve; further: nearly all actives have a fitted effect of over 50% in size; further: potency means the concentration at half of the fitted maximal effect). The following applies: Potency: AChE activity. The method, boiled down:
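Thiocholine generated from acetylthiocholine by SH-SY5Y cell AChE is detected with Thiolite Green (Ex/Em 490/520 nm) after 40 min at room temperature, following 30 min compound pretreatment at 37 C.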

The target is the same in experiment [10]. In words: Acetylcholinesterase (AChE) small molecule antagonists: enzyme-based qHTS assay with human liver microsomes (AID 1347399; calls by dose curve; further: nearly all actives have a fitted effect of over 60% in size). The following applies: Potency: qHTS inhibition. The method, boiled down: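 Recombinant human AChE (50 mU/mL in the enzyme mix) and human liver microsomes (0.25 mg/mL final) were preincubated with compound and NADPH (0.25 mg/mL final) for 30 min at 37 C. Acetylthiocholine/DTNB was then added; thiocholine was read colorimetrically after 10 min at room temperature.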

For experiment [11], the target named is Cytochrome P450 2D6 (Homo sapiens) (UniProt P10635). In words: Cytochrome P450 Family 2 Subfamily D Member 6 (CYP2D6) small molecule antagonists: luciferase reporter qHTS assay (AID 1671196). Further: nearly all actives have a fitted effect of over 50% in size. Further: potency means the concentration at half of the fitted maximal effect. The method, boiled down: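 Cell-free P450-Glo system: CYP2D6 with proluciferin substrate was pre-incubated with compound for 10 min, then reacted with NADPH regeneration for 1 h at room temperature. Luciferin product was detected after 20 min, and data were reported as relative luminescence units.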
Cytochrome P450 2D6 (Homo sapiens), sequence (P10635 whole entry, looked up): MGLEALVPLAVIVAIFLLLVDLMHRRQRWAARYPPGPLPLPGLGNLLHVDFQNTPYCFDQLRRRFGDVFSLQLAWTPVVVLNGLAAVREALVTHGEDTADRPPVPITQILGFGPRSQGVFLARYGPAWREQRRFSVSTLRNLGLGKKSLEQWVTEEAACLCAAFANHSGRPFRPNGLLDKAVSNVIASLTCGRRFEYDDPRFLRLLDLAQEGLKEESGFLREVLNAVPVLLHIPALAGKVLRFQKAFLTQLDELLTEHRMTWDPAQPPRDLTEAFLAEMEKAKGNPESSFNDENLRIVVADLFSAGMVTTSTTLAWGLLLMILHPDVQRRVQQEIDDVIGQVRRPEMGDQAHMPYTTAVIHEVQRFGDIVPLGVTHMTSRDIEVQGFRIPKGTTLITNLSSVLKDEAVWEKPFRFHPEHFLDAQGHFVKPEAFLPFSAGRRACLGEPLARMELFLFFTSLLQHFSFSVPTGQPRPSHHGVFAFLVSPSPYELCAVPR
A general note: In a reporter assay the amount or activity of a reporter protein is the signal.

Experiment [12] has as its target Cytochrome P450 2C19 (Homo sapiens) (UniProt P33261). Description: Cytochrome P450 Family 2 Subfamily C Member 19 (CYP2C19) small molecule antagonists: luciferase reporter qHTS assay (AID 1671197). Further: nearly all actives have a fitted effect of over 65% in size. Further: potency means the concentration at half of the fitted maximal effect. The method, boiled down:
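Inhibition of CYP2C19 was scored from loss of luminescence in a P450-Glo proluciferin substrate assay, NADPH-started and run 1 h at 37C, with ketoconazole as positive control.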

Experiment [13] addresses Cytochrome P450 2C9 (Homo sapiens) (UniProt P11712). Description: Cytochrome P450 Family 2 Subfamily C Member 9 (CYP2C9) small molecule antagonists: luciferase reporter qHTS assay (AID 1671198). Further: nearly all actives have a fitted effect of over 50% in size. Further: potency means the concentration at half of the fitted maximal effect. The method, boiled down: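 CYP2C9 activity was measured with a P450-Glo proluciferin substrate. Enzyme–substrate mix was held with compound for 10 min at room temperature, then NADPH regeneration solution was added for 1 h at 37C. Luciferin product was read as luminescence.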

The target in experiment [14] is Cytochrome P450 1A2 (Homo sapiens) (UniProt P05177). Description: Cytochrome P450 Family 1 Subfamily A Member 2 (CYP1A2) small molecule antagonists: luciferase reporter qHTS assay (AID 1671199). Further: nearly all actives have a fitted effect of over 50% in size. Further: potency means the concentration at half of the fitted maximal effect. In outline:
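P450-Glo CYP1A2 enzyme–proluciferin substrate mix with compound 10 min at room temperature, then NADPH regeneration 1 h at room temperature. Luciferin detection reagent added, luminescence read after 20 min; furafylline positive control.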

For experiment [15], the target named is Voltage-gated inwardly rectifying potassium channel KCNH2 (Homo sapiens) (UniProt Q12809). Description: Human Ether-a-go-go-Related Gene (hERG) channel small molecule antagonists: fluorescence cell-based qHTS assay (AID 1671200). Further: nearly all actives have a fitted effect of over 50% in size. Further: potency means the concentration at half of the fitted maximal effect. The method, boiled down: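 Thallium flux as potassium surrogate: FluxOR II dye loaded 1 h at room temperature into hERG-expressing U2OS cells, then stimulus buffer added after 10 min. Kinetic 480 nm excitation/540 nm emission read, 2 min.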
Voltage-gated inwardly rectifying potassium channel KCNH2 (Homo sapiens), sequence (Q12809 whole entry, looked up): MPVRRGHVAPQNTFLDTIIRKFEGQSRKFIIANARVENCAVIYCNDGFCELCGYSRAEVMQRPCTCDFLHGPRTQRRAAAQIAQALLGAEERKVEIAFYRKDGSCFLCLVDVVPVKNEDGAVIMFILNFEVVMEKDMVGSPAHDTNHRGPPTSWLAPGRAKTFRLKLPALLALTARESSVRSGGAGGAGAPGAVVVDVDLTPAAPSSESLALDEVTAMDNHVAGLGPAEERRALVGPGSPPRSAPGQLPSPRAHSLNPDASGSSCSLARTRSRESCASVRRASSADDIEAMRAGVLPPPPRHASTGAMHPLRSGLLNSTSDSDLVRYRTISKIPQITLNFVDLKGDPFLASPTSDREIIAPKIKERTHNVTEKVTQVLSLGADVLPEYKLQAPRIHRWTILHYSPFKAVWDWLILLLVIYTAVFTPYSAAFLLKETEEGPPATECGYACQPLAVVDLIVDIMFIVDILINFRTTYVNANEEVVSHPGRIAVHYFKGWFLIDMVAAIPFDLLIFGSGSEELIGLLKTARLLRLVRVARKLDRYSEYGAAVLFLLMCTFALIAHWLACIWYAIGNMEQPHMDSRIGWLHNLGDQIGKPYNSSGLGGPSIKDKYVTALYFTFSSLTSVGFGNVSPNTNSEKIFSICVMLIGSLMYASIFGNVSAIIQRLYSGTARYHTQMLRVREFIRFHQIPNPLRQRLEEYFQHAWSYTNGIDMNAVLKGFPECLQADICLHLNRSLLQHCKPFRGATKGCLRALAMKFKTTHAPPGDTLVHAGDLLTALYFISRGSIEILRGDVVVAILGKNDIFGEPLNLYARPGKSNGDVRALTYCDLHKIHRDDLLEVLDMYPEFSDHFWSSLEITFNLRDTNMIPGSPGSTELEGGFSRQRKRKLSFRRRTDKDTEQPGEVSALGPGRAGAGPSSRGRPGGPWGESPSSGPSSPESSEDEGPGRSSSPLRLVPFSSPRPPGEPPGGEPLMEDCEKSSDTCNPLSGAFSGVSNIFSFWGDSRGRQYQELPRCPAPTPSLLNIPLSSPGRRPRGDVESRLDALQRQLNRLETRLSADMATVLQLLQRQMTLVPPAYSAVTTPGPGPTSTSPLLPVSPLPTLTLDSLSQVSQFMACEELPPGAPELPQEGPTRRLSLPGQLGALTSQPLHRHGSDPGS

Experiment [16] has as its target Cytochrome P450 3A4 (Homo sapiens) (UniProt P08684). Description: Cytochrome P450 Family 3 Subfamily A Member 4 (CYP3A4) small molecule antagonists: luciferase reporter qHTS assay (AID 1671201). Further: nearly all actives have a fitted effect of over 50% in size. Further: potency means the concentration at half of the fitted maximal effect. In outline: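 Recombinant human CYP3A4 converts a proluciferin substrate to luciferin over 1 h at room temperature after NADPH regeneration solution is added (compound preincubated 10 min); detection reagent stops reaction, luminescence read 20 min later as relative units.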

For experiment [17], the target named is Nuclear receptor subfamily 1 group I member 2 (Rattus norvegicus) (UniProt Q9R1A7). Description: Rat pregnane X receptor (rPXR) activation by small molecules, qHTS assay (AID 1346983). Further: nearly all actives have a fitted effect of over 20% in size. Particulars: rPXR luciferase reporter cells, One-Glo luminescence, 24 h; stronger effect = higher value. In outline:
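Cell-based rPXR luciferase reporter assay, 2,000 cells per well, rested 5hr at 37 C before compound addition in DMSO, then 24 hr at 37 C. One-Glo reagent was added and luminescence read after 30 min at room temperature.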

Experiment [18] deals with Nuclear receptor subfamily 1 group I member 2 (Homo sapiens) (UniProt O75469). Description: CYP3A4 induction through human pregnane X receptor (PXR) by small molecules, qHTS assay (AID 1346984). Further: nearly all actives have a fitted effect of over 40% in size. The method, boiled down:
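DPX-2 HepG2 cells carrying a PXR response element and CYP3A4-promoter luciferase construct, treated with compounds 24 hr at 37C. Then P450-Glo CYP3A4 Luciferin-IPA substrate (3uM final) for 3 hr at 37C, One-Glo added, luminescence read.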

Experiment [19] shares this target. In words: Human pregnane X receptor (PXR) activation by small molecules, qHTS assay (AID 1346985). Further: nearly all actives have a fitted effect of over 40% in size. In outline: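 DPX-2 cells (HepG2 co-transfected with a PXR response element and a CYP3A4-promoter luciferase construct) were seeded at 2,000 per well, rested 5 hr at 37C, then exposed to DMSO-dissolved compounds for 24 hr. Activation was read as luciferase luminescence.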

Each structure is given as a SMILES string. Values joined by “and” are separate entries in the source; they are usually repeats but may differ in a detail not shown here. Identical values can stand only once. Records with an inconclusive call do not appear. Some structures have more than one record in an assay (separate samples or runs), and their calls can disagree. Active and inactive are the calls of the source. Unless noted, the call rests on the fitted dose curve; in most records, active means well fitted curve in the direction sought with a large enough effect in the repeat runs; inconclusive means weak or mixed curves; inactive means no such curve, though single readings can be large; an effect the other way counts as inactive or inconclusive.
On the % scale 0 is the no-effect control and ±100 the full control effect.

Cytochrome P450 1A2 (Homo sapiens), sequence (P05177 whole entry, looked up): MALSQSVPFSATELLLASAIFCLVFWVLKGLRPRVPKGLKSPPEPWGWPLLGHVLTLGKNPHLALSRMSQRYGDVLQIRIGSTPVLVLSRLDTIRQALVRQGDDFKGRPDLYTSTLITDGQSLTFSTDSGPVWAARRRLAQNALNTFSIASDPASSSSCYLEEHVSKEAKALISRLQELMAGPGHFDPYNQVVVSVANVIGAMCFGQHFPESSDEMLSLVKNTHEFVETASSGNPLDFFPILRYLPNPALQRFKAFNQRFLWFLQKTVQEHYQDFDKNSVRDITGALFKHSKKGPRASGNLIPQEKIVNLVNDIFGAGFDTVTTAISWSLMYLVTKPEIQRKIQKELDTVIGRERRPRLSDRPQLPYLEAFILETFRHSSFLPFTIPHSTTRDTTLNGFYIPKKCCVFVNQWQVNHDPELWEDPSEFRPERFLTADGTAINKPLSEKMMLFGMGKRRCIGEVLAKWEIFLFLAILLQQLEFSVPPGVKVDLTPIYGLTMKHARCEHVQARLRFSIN
Nuclear receptor subfamily 1 group I member 2 (Homo sapiens), sequence (O75469 whole entry, looked up): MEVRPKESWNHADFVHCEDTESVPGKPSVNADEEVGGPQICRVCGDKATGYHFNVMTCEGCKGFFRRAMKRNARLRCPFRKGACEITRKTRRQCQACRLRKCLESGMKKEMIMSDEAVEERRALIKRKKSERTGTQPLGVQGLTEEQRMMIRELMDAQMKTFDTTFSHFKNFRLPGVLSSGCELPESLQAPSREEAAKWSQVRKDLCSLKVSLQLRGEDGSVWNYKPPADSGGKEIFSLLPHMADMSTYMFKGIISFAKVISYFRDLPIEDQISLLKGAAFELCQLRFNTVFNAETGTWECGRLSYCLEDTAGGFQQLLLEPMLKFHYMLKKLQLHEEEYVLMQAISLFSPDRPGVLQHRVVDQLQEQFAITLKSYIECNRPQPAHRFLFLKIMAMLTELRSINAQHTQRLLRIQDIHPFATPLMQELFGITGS
Cytochrome P450 2C19 (Homo sapiens), sequence (P33261 whole entry, looked up): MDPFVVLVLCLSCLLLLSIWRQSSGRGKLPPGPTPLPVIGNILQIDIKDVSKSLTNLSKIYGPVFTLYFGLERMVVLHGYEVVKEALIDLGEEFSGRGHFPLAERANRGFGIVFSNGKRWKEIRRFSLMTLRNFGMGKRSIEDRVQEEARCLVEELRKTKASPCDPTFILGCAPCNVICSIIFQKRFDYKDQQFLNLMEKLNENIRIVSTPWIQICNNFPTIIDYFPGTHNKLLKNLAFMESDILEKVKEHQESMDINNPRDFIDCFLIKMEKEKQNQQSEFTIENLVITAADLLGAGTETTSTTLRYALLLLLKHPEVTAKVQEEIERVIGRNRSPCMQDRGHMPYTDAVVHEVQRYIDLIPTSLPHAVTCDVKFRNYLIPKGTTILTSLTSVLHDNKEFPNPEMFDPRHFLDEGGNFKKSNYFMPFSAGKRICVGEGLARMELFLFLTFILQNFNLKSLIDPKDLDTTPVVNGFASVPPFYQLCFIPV
Cytochrome P450 2C9 (Homo sapiens), sequence (P11712 whole entry, looked up): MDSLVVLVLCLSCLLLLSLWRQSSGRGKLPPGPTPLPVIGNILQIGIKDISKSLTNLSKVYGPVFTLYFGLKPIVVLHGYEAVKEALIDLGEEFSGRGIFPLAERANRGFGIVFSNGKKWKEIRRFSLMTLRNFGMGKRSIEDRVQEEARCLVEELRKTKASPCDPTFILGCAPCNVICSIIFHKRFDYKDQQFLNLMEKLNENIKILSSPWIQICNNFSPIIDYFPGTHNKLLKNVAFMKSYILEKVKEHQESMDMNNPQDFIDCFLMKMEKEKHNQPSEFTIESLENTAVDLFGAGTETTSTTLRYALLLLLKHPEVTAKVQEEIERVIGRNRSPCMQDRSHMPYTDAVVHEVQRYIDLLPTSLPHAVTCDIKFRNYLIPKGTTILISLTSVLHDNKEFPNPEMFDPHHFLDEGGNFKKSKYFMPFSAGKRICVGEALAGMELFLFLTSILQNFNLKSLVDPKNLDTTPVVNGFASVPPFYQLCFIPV
Cytochrome P450 3A4 (Homo sapiens), sequence (P08684 whole entry, looked up): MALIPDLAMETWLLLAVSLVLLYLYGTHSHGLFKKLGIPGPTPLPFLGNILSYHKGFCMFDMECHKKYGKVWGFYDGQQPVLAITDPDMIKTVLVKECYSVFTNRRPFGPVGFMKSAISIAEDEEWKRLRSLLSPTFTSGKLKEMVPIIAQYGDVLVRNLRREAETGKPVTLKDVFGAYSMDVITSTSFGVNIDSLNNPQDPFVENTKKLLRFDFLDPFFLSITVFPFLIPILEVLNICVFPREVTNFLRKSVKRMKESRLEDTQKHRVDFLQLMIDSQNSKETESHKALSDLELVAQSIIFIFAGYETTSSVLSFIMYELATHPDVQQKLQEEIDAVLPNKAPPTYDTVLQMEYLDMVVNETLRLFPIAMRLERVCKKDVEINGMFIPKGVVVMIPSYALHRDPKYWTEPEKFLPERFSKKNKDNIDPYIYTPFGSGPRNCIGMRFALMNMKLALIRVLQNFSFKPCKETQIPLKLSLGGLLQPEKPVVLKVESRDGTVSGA

For `CCCCCCCC[N+](C)(CCCCCCCC)CCCCCCCC`, the Potency was 30.6 µM (active) and 5.45 µM (active) and 13.7 µM (active) in [1]; 54.4 µM (active) and 15.4 µM (active) in experiment [2]; 13.7 µM (active) and 4.86 µM (active) and 6.11 µM (active) in experiment [3]; 12.2 µM (active) and 13.7 µM (active) in experiment [4]; 61 µM (active) and 15.4 µM (active) and 21.7 µM (active) in [5]; 12.2 µM (active) and 2.44 µM (active) in experiment [6]. Besides, the Potency is 79.5 µM (active) and inactive and 71 µM (active) in [8]; 63.2 µM (active) and inactive and 79.6 µM (active) in experiment [9]; 28.2 nM (active) and 56.5 nM (active) and 564 nM (active) in experiment [11]; 5.63 µM (active) and 3.56 µM (active) and 31.7 µM (active) in [12]; 28.2 µM (active) and 2.83 µM (active) and 35.6 µM (active) in experiment [13]; 39.8 µM (active) and 35.6 µM (active) in [14]. Further, the Potency was 21.8 nM (active) and 39 nM (active) and 977 nM (active) in [15]; 1 µM (active) and 449 nM (active) and 6.33 µM (active) in experiment [16]. The Potency result in experiment [7] and in [10] was “inactive” each time.
Consider `Clc1ccc(C(Cl)(Cl)Cl)cc1`, for which the Potency result in experiment [1], in experiment [2], in experiment [3], in experiment [4], in [5] and in [6] was “inactive” throughout. Also, the Potency result in experiment [7], in experiment [8], in experiment [9], in experiment [10], in experiment [11] and in experiment [13] was “inactive” throughout. Moreover, the Potency result in experiment [14], in experiment [15] and in experiment [16] was “inactive” in each case. Further, the Potency result in experiment [12] is “inactive and 28.3 µM (active)”.
Turning to `C=CC(=O)OCC(CC)(COC(=O)C=C)COC(=O)C=C`, the Potency in experiment [1] was 31.6 µM (active) and 30.6 µM (active); in experiment [2], 25 µM (active) and 24.3 µM (active); in experiment [3] it was 4.99 µM (active) and 4.86 µM (active); in [4], 4.86 µM (active); in experiment [5] it was 35.3 µM (active) and 24.3 µM (active); in experiment [11], 65 µM (active) and 63.3 µM (active). For the same compound, the Potency in experiment [12] was 16.3 µM (active) and 15.9 µM (active); in experiment [13], 13 µM (active) and 28.3 µM (active); in experiment [14], 39.9 µM (active); in experiment [16], 818 nM (active) and 2.52 µM (active). Further, the Potency entry in experiment [6], in experiment [7], in [8], in experiment [9], in experiment [10] and in [15] was “inactive” throughout.
With `COP(=S)(OC)Oc1ccc(Sc2ccc(OP(=S)(OC)OC)cc2)cc1`, the Potency result in [1], in experiment [2], in experiment [3], in experiment [4], in experiment [5] and in [18] was “inactive” throughout. Moreover, the Potency entry in [7], in experiment [8], in experiment [9], in [10], in [14] and in [15] was “inactive” each time. For the same compound, the Potency result in [16] is “inactive”. Also, the Potency in experiment [6] is 24.3 µM (active) and inactive; in experiment [11] it was 63.3 µM (active) and inactive; in experiment [12], 3.17 µM (active) and 4.9 µM (active); in experiment [13], 5.64 µM (active) and 11 µM (active). Moreover, in experiment [17], the max activation was 1.76% (inactive). The call in experiment [19] was inactive.
`ClC(Cl)(Cl)c1ccccc1`: the Potency entry in experiment [1], in [2], in experiment [3], in experiment [4], in experiment [5] and in [6] was “inactive” each time. For the same compound, the Potency result in experiment [7], in experiment [8], in [9], in experiment [10], in experiment [11] and in experiment [13] was “inactive” throughout. Moreover, the Potency entry in experiment [14], in [15] and in [16] was “inactive” throughout. Besides, the Potency in [12] was 89.5 µM (active) and inactive.
